Records with an inconclusive call do not appear. The source made the active and inactive calls. Calls come from the whole dose curve; as a rule, active = well fitted curve in the direction sought with a large enough effect in the repeat runs; inconclusive = weak or mixed curves; inactive = no such curve, though single readings can be large; an effect the other way counts as inactive or inconclusive.
Legend:
[1] = qHTS RealTime-Glo MT Cell Viability Assay in HepG2 cells - 40 hour (AID 1224870); note: nearly all actives have a fitted effect of over 50% in size
Outline: (§1)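 HepG2 cells (600/well) mixed with RealTime-Glo MT reagent, settled 5 h at 37 C/5% CO2 before compound addition. Nonlytic NanoLuc luminescence from viable-cell prosubstrate reduction read repeatedly during 40 h treatment at 37 C.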

[2] = A CellTox Green Cytotoxicity Assay to monitor cytotoxicity in HEK293 cells - 40 hour (AID 1224871); note: nearly all actives have a fitted effect of over 45% in size
Outline: (§2)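 Nonlytic real-time cytotoxicity: HEK293 + CellTox Green reagent plated, 5 h preincubation, pintool compound addition (23 nL in DMSO), 37 C for 40 h, fluorescence measured at successive time points.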

[3] = qHTS RealTime-Glo MT Cell Viability Assay in HEK293 cells - 16 hour (AID 1224872); note: nearly all actives have a fitted effect of over 50% in size; note: potency is the fitted concentration of half-maximal effect
Outline: (§3)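 Nonlytic real-time viability readout: viable cells convert prosubstrate to NanoLuc substrate, giving luminescence proportional to live cell number. HEK293, 600 cells/well, compound added after 5 h, continuous culture at 37 C.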

[4] = qHTS RealTime-Glo MT Cell Viability Assay in HepG2 cells - 8 hour (AID 1224873); note: nearly all actives have a fitted effect of over 55% in size
Outline: as §1

[5] = qHTS RealTime-Glo MT Cell Viability Assay in HEK293 cells - 40 hour (AID 1224874); details: RealTime-Glo luminescence; max response: hits give low values; note: nearly all actives have a fitted effect of over 50% in size; note: potency is the fitted concentration of half-maximal effect
Outline: (§4)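 Cells were seeded together with NanoLuc luciferase and a prosubstrate that viable cells reduce to a luciferase substrate. After a 5 h incubation at 37 C/5% CO2, compounds were added and luminescence was measured repeatedly during 40 h of treatment.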

[6] = A CellTox Green Cytotoxicity Assay to monitor cytotoxicity in HEK293 cells - 24 hour (AID 1224875); note: series mostly up to about 77 µM; nearly all actives have a fitted effect of over 45% in size
Outline: as §2

[7] = A CellTox Green Cytotoxicity Assay to monitor cytotoxicity in HepG2 cells - 16 hour (AID 1224876); note: nearly all actives have a fitted effect of over 45% in size
Outline: (§5)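 Read-out is fluorescence of a cyanine dye excluded from live cells that stains DNA of dead HepG2 cells, with signal proportional to cytotoxicity. Plates were read at 0, 8, 16, 24, 32 and 40 h after compound addition.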

[8] = qHTS RealTime-Glo MT Cell Viability Assay in HepG2 cells - 32 hour (AID 1224877); note: nearly all actives have a fitted effect of over 55% in size
Outline: (§6)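 Luminescence read-out: viable HepG2 cells reduce a prosubstrate to a NanoLuc substrate, giving a signal proportional to live cell number. Reads taken at 0, 8, 16, 24, 32 and 40 h of compound exposure at 37 C.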

[9] = A CellTox Green Cytotoxicity Assay to monitor cytotoxicity in HepG2 cells - 24 hour (AID 1224878); note: nearly all actives have a fitted effect of over 45% in size
Outline: as §5

[10] = A CellTox Green Cytotoxicity Assay to monitor cytotoxicity in HepG2 cells - 40 hour (AID 1224879); note: nearly all actives have a fitted effect of over 40% in size
Outline: as §5

[11] = A CellTox Green Cytotoxicity Assay to monitor cytotoxicity in HEK293 cells - 32 hour (AID 1224881); note: nearly all actives have a fitted effect of over 40% in size
Outline: as §2

[12] = A CellTox Green Cytotoxicity Assay to monitor cytotoxicity in HepG2 cells - 32 hour (AID 1224883); note: nearly all actives have a fitted effect of over 50% in size
Outline: as §5

[13] = A CellTox Green Cytotoxicity Assay to monitor cytotoxicity in HEK293 cells - 8 hour (AID 1224884); note: nearly all actives have a fitted effect of over 35% in size
Outline: as §2

[14] = qHTS RealTime-Glo MT Cell Viability Assay in HepG2 cells - 16 hour (AID 1224885); note: nearly all actives have a fitted effect of over 50% in size
Outline: as §6

[15] = qHTS RealTime-Glo MT Cell Viability Assay in HEK293 cells - 24 hour (AID 1224886)
Outline: as §3

[16] = qHTS RealTime-Glo MT Cell Viability Assay in HEK293 cells - 8 hour (AID 1224887)
Outline: as §4

[17] = A CellTox Green Cytotoxicity Assay to monitor cytotoxicity in HEK293 cells - 16 hour (AID 1224888); note: nearly all actives have a fitted effect of over 35% in size
Outline: as §2

[18] = qHTS RealTime-Glo MT Cell Viability Assay in HEK293 cells - 0 hour (AID 1224880)
Outline: as §4

[19] = A CellTox Green Cytotoxicity Assay to monitor cytotoxicity in HepG2 cells - 0 hour (AID 1224882); note: nearly all actives have a fitted effect of over 35% in size
Outline: as §5

[20] = qHTS RealTime-Glo MT Cell Viability Assay in HepG2 cells - 0 hour (AID 1224889); note: nearly all actives have a fitted effect of over 50% in size
Outline: as §6
% is set by controls: 0 for no effect and ±100 for the full control effect.

C[C@H]1C[C@H]2[C@@H]3CCC4=CC(=O)C=C[C@]4(C)[C@@]3(F)[C@@H](O)C[C@]2(C)[C@@]1(O)C(=O)COP(=O)(O)O
inactive: Potency [1] | Potency [2] | Potency [3] | outcome [4] | max response [5] -11.1% | Potency [6] | Potency [7] | Potency [8] | Potency [9] | Potency [10] | Potency [11] | Potency [12] | Potency [13] | outcome [14] | Potency [15] | Potency [16] | Potency [17]

CCCCCCOC(=O)c1ccccc1
inactive: Potency [1] | Potency [2] | Potency [3] | outcome [4] | Potency [6] | Potency [7] | Potency [8] | Potency [9] | Potency [10] | Potency [18] | Potency [11] | Potency [19] | Potency [12] | Potency [13] | outcome [14] | Potency [15] | Potency [16] | Potency [17] | Potency [20]

CCc1ccc2c(c1)C(=O)c1ccccc1C2=O
inactive: Potency [1] | Potency [2] | Potency [3] | outcome [4] | max response [5] 11.6% | Potency [6] | Potency [7] | Potency [8] | Potency [9] | Potency [18] | Potency [11] | Potency [12] | Potency [13] | outcome [14] | Potency [16] | Potency [17] | Potency [20]

Clc1cc(Cl)c2c(c1)N=C1CCCCCN1C2
active: Potency [3] 21.3 µM | Potency [5] 23.9 µM
inactive: Potency [1] | Potency [2] | outcome [4] | Potency [6] | Potency [7] | Potency [8] | Potency [9] | Potency [10] | Potency [11] | Potency [19] | Potency [12] | Potency [13] | outcome [14] | Potency [17] | Potency [20]

OCC(O)c1ccccc1 (centres undefined)
inactive: Potency [1] | Potency [2] | Potency [3] | outcome [4] | max response [5] -20.6% | Potency [6] | Potency [7] | Potency [8] | Potency [9] | Potency [10] | Potency [11] | Potency [19] | Potency [12] | Potency [13] | outcome [14] | Potency [15] | Potency [16] | Potency [20]

CCCCOC(=O)CC#N
inactive: Potency [1] | Potency [2] | Potency [3] | outcome [4] | max response [5] 7.32% | Potency [6] | Potency [7] | Potency [8] | Potency [9] | Potency [10] | Potency [11] | Potency [19] | Potency [12] | Potency [13] | outcome [14] | Potency [16] | Potency [17] | Potency [20]

COC(=O)Cc1cccc2ccccc12
inactive: Potency [1] | Potency [2] | Potency [3] | outcome [4] | max response [5] -1.93% | Potency [6] | Potency [7] | Potency [8] | Potency [9] | Potency [10] | Potency [11] | Potency [19] | Potency [12] | Potency [13] | outcome [14] | Potency [15] | Potency [16] | Potency [17] | Potency [20]

CC(C)Cc1nccs1
inactive: Potency [1] | Potency [2] | Potency [3] | outcome [4] | Potency [6] | Potency [7] | Potency [8] | Potency [9] | Potency [10] | Potency [18] | Potency [19] | Potency [12] | Potency [13] | outcome [14] | Potency [15] | Potency [16] | Potency [17] | Potency [20]

CO[C@@H]1[C@@H](O[C@@H]2O[C@H](C)[C@@H](O[C@H]3C[C@@](C)(O)[C@@H](O)[C@H](C)O3)[C@H](N(C)C)[C@H]2O)[C@@H](CC=O)C[C@@H](C)[C@@H](O[C@@H]2CC[C@H](N(C)C)[C@@H](C)O2)/C=C/C=C/C[C@@H](C)OC(=O)C[C@H]1OC(C)=O
inactive: Potency [1] | Potency [2] | Potency [3] | outcome [4] | max response [5] 1.04% | Potency [6] | Potency [7] | Potency [8] | Potency [9] | Potency [18] | Potency [11] | Potency [12] | Potency [13] | outcome [14] | Potency [15] | Potency [16] | Potency [20]

C[C@@H](O)[C@H]1C(=O)N2C(C(=O)O)=C(S[C@@H]3CN[C@H](CNS(N)(=O)=O)C3)[C@H](C)[C@H]12
inactive: Potency [1] | Potency [2] | Potency [3] | outcome [4] | max response [5] 2.56% | Potency [6] | Potency [7] | Potency [8] | Potency [9] | Potency [10] | Potency [18] | Potency [12] | Potency [13] | outcome [14] | Potency [16] | Potency [17] | Potency [20]

CCCCCCCCC(=O)OCC(C)OC(=O)CCCCCCCC (centres undefined)
inactive: Potency [1] | Potency [2] | Potency [3] | outcome [4] | max response [5] 0.14% | Potency [6] | Potency [7] | Potency [8] | Potency [9] | Potency [10] | Potency [11] | Potency [19] | Potency [12] | Potency [13] | Potency [15] | Potency [16] | Potency [17] | Potency [20]

NC(=O)c1cc[n+](CC2=C(C(=O)[O-])N3C(=O)[C@@H](NC(=O)Cc4cccs4)[C@H]3SC2)cc1
inactive: Potency [1] | Potency [2] | Potency [3] | outcome [4] | max response [5] 4.75% | Potency [6] | Potency [7] | Potency [8] | Potency [9] | Potency [18] | Potency [19] | Potency [12] | Potency [13] | Potency [15] | Potency [16] | Potency [17] | Potency [20]

CCC1=C(C)CN(C(=O)NCCc2ccc(S(=O)(=O)NC(=O)NC3CCC(C)CC3)cc2)C1=O (centres undefined)
inactive: Potency [1] | Potency [2] | Potency [3] | outcome [4] | Potency [6] | Potency [7] | Potency [8] | Potency [9] | Potency [10] | Potency [18] | Potency [11] | Potency [12] | Potency [13] | Potency [15] | Potency [16] | Potency [17] | Potency [20]

CC(C)(C)c1ccc(CCC=O)cc1
inactive: Potency [1] | Potency [2] | Potency [3] | outcome [4] | max response [5] 3.22% | Potency [6] | Potency [7] | Potency [8] | Potency [11] | Potency [19] | Potency [13] | outcome [14] | Potency [16] | Potency [17] | Potency [20]
